This is an account of results in PubChem BioAssay (EPA / NIEHS).

The AC50 is the concentration at which the activity in the assay is half-maximal.

The structures appear in SMILES notation. Active and inactive are the calls of the source. Rule for the calls: active = hit-call score of the fitted dose curve at least 0.9, where 1 is the maximum; inactive = score below 0.9.

Sequence of Hepatocyte nuclear factor 3-beta (Homo sapiens) (Q9Y261 whole entry, looked up): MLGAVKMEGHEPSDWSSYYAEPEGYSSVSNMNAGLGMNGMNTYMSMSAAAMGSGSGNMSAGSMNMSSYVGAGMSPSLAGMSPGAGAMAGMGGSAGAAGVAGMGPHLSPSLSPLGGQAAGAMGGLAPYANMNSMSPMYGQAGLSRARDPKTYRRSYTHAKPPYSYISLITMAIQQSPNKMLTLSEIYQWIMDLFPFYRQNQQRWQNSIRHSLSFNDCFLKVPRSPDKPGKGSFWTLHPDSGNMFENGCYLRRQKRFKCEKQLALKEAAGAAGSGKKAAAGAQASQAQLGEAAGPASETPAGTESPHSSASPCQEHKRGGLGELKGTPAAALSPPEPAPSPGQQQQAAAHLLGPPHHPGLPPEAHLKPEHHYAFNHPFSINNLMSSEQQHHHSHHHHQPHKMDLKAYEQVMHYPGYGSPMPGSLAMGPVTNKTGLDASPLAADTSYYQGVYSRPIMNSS

Tested on in the first assay: not listed separately
In words: ATG_Ets_CIS: Attagene CIS-FACTORIAL HepG2 Assay for human Erythroblast Transformation Specific (ETS) (AID 2282941). The note with it: HepG2 ETS cis-reporter transcription, actives raise or lower the signal. The method, boiled down:
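Human HepG2 hepatoma cells were transiently transfected with promoter-driven reporter constructs and treated for 24 hours. Reporter transcripts were quantified by RT-PCR with fluorescent primer extension; bidirectional curve fitting used DMSO as reference.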
Regarding `CC1=CC(=O)/C(=C(/C)O)C(=O)O1`, the call was inactive.
Same read-out and setting: under `Cc1oc2c(NC(=O)c3c(Cl)cccc3Cl)cccc2c1C(C)(C)O` stands “inactive”; under `CCCCCCCCCC(=O)O`, “inactive”; under `COc1ccc2cc(S(=O)(=O)N[C@H](CC(=O)N[C@H](Cc3ccc(CN4[C@H](C)CCC[C@@H]4C)cc3)C(=O)N(C)C(C)C)c3ccc4c(c3)OCO4)ccc2c1`, “inactive”.
The same measure, in the same setting: the result for `c1ccc2n[nH]nc2c1` reads “inactive”.
The same measure, in the same setting: under `CN1C(=O)CC[C@H]1c1cccnc1` stands “inactive”; under `O=C(O)Cn1c(=O)n(Cc2ccc(Br)cc2F)c(=O)c2ccc(Cl)cc21`, “inactive”; under `CCCCCCCCCCCCO`, “inactive”.
Take `COc1cc(C(=O)NC2CCN(C)CC2)ccc1Nc1ncc2c(n1)N(C1CCCC1)CC(F)(F)C(=O)N2C`: the half-maximal activity concentration (AC50) was 1.55 µM (active).
Regarding `O=C(OCCCCCCOC(=O)c1ccccc1)c1ccccc1`, the outcome was inactive.
`CC(C)(C)c1csc(-c2cc3cc(OCc4ccccc4CC(=O)O)ccc3o2)n1`: the result was inactive.
Same read-out and setting: the result for `O=C=NCCCCCCN=C=O` reads “inactive”; that for `O=C1c2ccccc2C(=O)N1CCc1noc(-c2ccc(CN3CCCCCC3)s2)n1`, “inactive”; that for `CCCCCCCCCCCC[N+](C)(C)C`, “inactive”.
For `CC(=O)N1CCN(c2ccc(OC[C@H]3CO[C@](Cn4ccnc4)(c4ccc(Cl)cc4Cl)O3)cc2)CC1`, the outcome was inactive.
The same measure, in the same setting: the result for `NCc1cccc(C2CCN(C(=O)c3ccc(C#Cc4ccccc4F)o3)CC2)c1` reads “inactive”.
Take `O=C1O[C@H]([C@@H](O)CO)C(O)=C1O`: the compound was called inactive.
Turning to `Cc1occc1C(=O)Nc1ccc(C(=O)N2CCC(F)(F)/C(=C\C(=O)N3CCC(N4CCCCC4)CC3)c3ccccc32)cc1`, the AC50 is 55.9 µM (active).
As for `CC(C)(C)c1cc(/C=C2\SC(N)=NC2=O)cc(C(C)(C)C)c1O`, the outcome was inactive.
As to `CCCC(=O)OCCC(C)C`, the AC50 is 26.8 µM (active).
On to `Cc1ncc(CO)c(CO)c1O`, for which the result was inactive.
On to `CCN(CC)C(=O)c1cc(S(=O)(=O)Cc2ccccc2)c(N2CCC(c3ccccc3)CC2)cc1N(CC)CCN(C)C`, for which the result was inactive.
On the same count and under the same terms, the result for `CCCCOC(=O)CC(CC(=O)OCCCC)(OC(C)=O)C(=O)OCCCC` reads “inactive”; that for `Cc1ccc2oc(CN(Cc3ccccc3)C(=O)Nc3c(F)cc(F)cc3F)c(-c3ccc(Cl)cc3)c2c1`, “inactive”.
Same read-out and setting: the result for `CCCCCCCCOC(=O)c1cc(O)c(O)c(O)c1` reads “inactive”; that for `O=c1[nH]sc2ccccc12`, “inactive”.
Take `CCCCCCCCOc1ccc(C(=O)c2ccccc2)c(O)c1`: the call was inactive.
The same measure, in the same setting: the result for `CN1C(=O)N(c2ccccc2Br)Cc2cnc(Nc3ccc4c(c3)OCC(CO)O4)nc21` (stereo unspecified) reads “inactive”; that for `Clc1ccccc1C(c1ccccc1)(c1ccccc1)n1ccnc1`, “inactive”; that for `CC(O)CC(C)(C)O` (stereo unspecified), “inactive”.
The same measure, in the same setting: the result for `CCOC(=O)O[C@H](C)OC(=O)c1ccc2c(c1)cc(C(=O)NC1CCN(C(C)C)CC1)n2Cc1cc(-c2ccc(Cl)s2)on1` reads “inactive”.
The same measure, in the same setting: under `O=CCCCC=O` stands “inactive”.
Regarding `CC(C)(c1cc(Br)c(O)c(Br)c1)c1cc(Br)c(O)c(Br)c1`, the result was inactive.
On the same count and under the same terms, under `Cc1cccc2ccccc12` stands “inactive”; under `CC(C)(O)c1ccc(CNC(=O)c2cccnc2Oc2ccc3nonc3c2)cc1`, “inactive”; under `CCO[Si](CCCNC(N)=O)(OCC)OCC`, “inactive”.
As to `C[C@]12CC[C@@H]3c4ccc(O)cc4CC[C@H]3[C@@H]1CCC2=O`, the outcome was inactive.
Still for that read-out and setting: under `COc1cccc([C@H](O)C2CCN(CCc3ccc(F)cc3)CC2)c1OC` stands “inactive”.

The next assay addresses Hepatocyte nuclear factor 3-beta (Homo sapiens) (UniProt Q9Y261). Nature of the assay: ATG_FoxA2_CIS: Attagene CIS-FACTORIAL HepG2 Assay for human Forkhead box A2 (FOXA2) (AID 2282942). As to conditions: HepG2 cis-reporter transcription factor activity, 24 h; actives raise or lower the signal. In outline: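 Transient MRTU transfection of HepG2 liver cells; 24 h treatment; total RNA → oligo(dT) RT → PCR → FAM primer extension → HpaI cut → CE. Bidirectional fit vs DMSO.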
As to `CC1=CC(=O)/C(=C(/C)O)C(=O)O1`, the compound was called inactive.
Turning to `Cc1oc2c(NC(=O)c3c(Cl)cccc3Cl)cccc2c1C(C)(C)O`, the AC50 was 27.3 µM (active).
In the case of `CCCCCCCCCC(=O)O`, the compound was classed as inactive.
Still for that read-out and setting: under `COc1ccc2cc(S(=O)(=O)N[C@H](CC(=O)N[C@H](Cc3ccc(CN4[C@H](C)CCC[C@@H]4C)cc3)C(=O)N(C)C(C)C)c3ccc4c(c3)OCO4)ccc2c1` stands “inactive”; under `c1ccc2n[nH]nc2c1`, “inactive”.
Turning to `CN1C(=O)CC[C@H]1c1cccnc1`, the compound was classed as inactive.
For the compound `O=C(O)Cn1c(=O)n(Cc2ccc(Br)cc2F)c(=O)c2ccc(Cl)cc21`, the compound was called inactive.
The same measure, in the same setting: under `CCCCCCCCCCCCO` stands “inactive”; under `COc1cc(C(=O)NC2CCN(C)CC2)ccc1Nc1ncc2c(n1)N(C1CCCC1)CC(F)(F)C(=O)N2C`, “inactive”.
Still for that read-out and setting: the result for `O=C(OCCCCCCOC(=O)c1ccccc1)c1ccccc1` reads “inactive”; that for `CC(C)(C)c1csc(-c2cc3cc(OCc4ccccc4CC(=O)O)ccc3o2)n1`, “inactive”.
Still for that read-out and setting: under `O=C=NCCCCCCN=C=O` stands “inactive”.
Consider `O=C1c2ccccc2C(=O)N1CCc1noc(-c2ccc(CN3CCCCCC3)s2)n1`, for which the result was inactive.
Same read-out and setting: the result for `CCCCCCCCCCCC[N+](C)(C)C` reads “inactive”.
Consider `CC(=O)N1CCN(c2ccc(OC[C@H]3CO[C@](Cn4ccnc4)(c4ccc(Cl)cc4Cl)O3)cc2)CC1`, for which the compound was called inactive.
Take `NCc1cccc(C2CCN(C(=O)c3ccc(C#Cc4ccccc4F)o3)CC2)c1`: the compound was called inactive.
The same measure, in the same setting: under `O=C1O[C@H]([C@@H](O)CO)C(O)=C1O` stands “inactive”.
For `Cc1occc1C(=O)Nc1ccc(C(=O)N2CCC(F)(F)/C(=C\C(=O)N3CCC(N4CCCCC4)CC3)c3ccccc32)cc1`, the AC50 is 34.5 µM (active).
Regarding `CC(C)(C)c1cc(/C=C2\SC(N)=NC2=O)cc(C(C)(C)C)c1O`, the call was inactive.
Regarding `CCCC(=O)OCCC(C)C`, the outcome was inactive.
Same read-out and setting: the result for `Cc1ncc(CO)c(CO)c1O` reads “inactive”; that for `CCN(CC)C(=O)c1cc(S(=O)(=O)Cc2ccccc2)c(N2CCC(c3ccccc3)CC2)cc1N(CC)CCN(C)C`, “inactive”.
On the same count and under the same terms, the result for `CCCCOC(=O)CC(CC(=O)OCCCC)(OC(C)=O)C(=O)OCCCC` reads “inactive”; that for `Cc1ccc2oc(CN(Cc3ccccc3)C(=O)Nc3c(F)cc(F)cc3F)c(-c3ccc(Cl)cc3)c2c1`, “inactive”; that for `CCCCCCCCOC(=O)c1cc(O)c(O)c(O)c1`, “inactive”.
The same measure, in the same setting: the result for `O=c1[nH]sc2ccccc12` reads “inactive”; that for `CCCCCCCCOc1ccc(C(=O)c2ccccc2)c(O)c1`, “inactive”; that for `CN1C(=O)N(c2ccccc2Br)Cc2cnc(Nc3ccc4c(c3)OCC(CO)O4)nc21` (stereo unspecified), “inactive”.
Turning to `Clc1ccccc1C(c1ccccc1)(c1ccccc1)n1ccnc1`, the compound was classed as inactive.
Consider `CC(O)CC(C)(C)O` (stereo unspecified), for which the call was inactive.
As for `CCOC(=O)O[C@H](C)OC(=O)c1ccc2c(c1)cc(C(=O)NC1CCN(C(C)C)CC1)n2Cc1cc(-c2ccc(Cl)s2)on1`, the outcome was inactive.
For the compound `O=CCCCC=O`, the compound was classed as inactive.
Still for that read-out and setting: the result for `CC(C)(c1cc(Br)c(O)c(Br)c1)c1cc(Br)c(O)c(Br)c1` reads “inactive”.
Regarding `Cc1cccc2ccccc12`, the result was inactive.
For `CC(C)(O)c1ccc(CNC(=O)c2cccnc2Oc2ccc3nonc3c2)cc1`, the outcome was inactive.
Same read-out and setting: under `CCO[Si](CCCNC(N)=O)(OCC)OCC` stands “inactive”; under `C[C@]12CC[C@@H]3c4ccc(O)cc4CC[C@H]3[C@@H]1CCC2=O`, “inactive”; under `COc1cccc([C@H](O)C2CCN(CCc3ccc(F)cc3)CC2)c1OC`, “inactive”.
